In PubChem BioAssay AID652017 (The Scripps Research Institute Molecular Screening Center, 2013):
About 3,800 (1%) of roughly 370,000 compounds were called active. No stated cut-off is given here; in the data, active means activation above about 7.8%; inactive means the rest. The list comes from a sample in which actives are over-represented; it also holds similar structures and randomly drawn compounds.

Test: SMARCA2 (BRM) function activators, primary screen, cell-based, luminescence, high throughput (AID 652017);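 further: 0% = vehicle wells and 100% = reference activator wells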
Conditions: MG213 cells, MMTV-luciferase reporter, dexamethasone, overnight; at 9.1 µM; stronger effect = higher value
In the case of `CC(C)NC(=O)C(=O)NCCN1CCN(S(=O)(=O)c2ccc(Cl)cc2)CC1`, the activation is reported as -1.85% (inactive).
In the case of `Cc1nn(Cc2ccc(F)cc2)c(C)c1NC(=O)c1cccnc1Cl`, the activation is reported as 11.7% (active).
For `COc1ccc(OCc2cc(C(=O)N3CCCC3)no2)c2ccccc12`, the activation was 5.22% (inactive).
In the case of `CCCCCCOC(=O)NCC(O)c1ccccc1` (stereo not given), the activation is reported as 11.2% (active).
For `O=C(CNS(=O)(=O)c1ccccc1F)N1CCN(c2ccccn2)CC1`, the activation was -3.89% (inactive).
For `O=S(=O)(c1ccc(F)cc1)n1ccc(-c2cnc(-c3ccccc3)s2)n1`, the activation was 0.36% (inactive).
With `C[C@H]1CN([C@@H](C)CO)C(=O)Cc2cc(NS(C)(=O)=O)ccc2O[C@@H]1CN(C)CC1CC1` the activation was 0.45% (inactive).
For `CCCCCCCCN1C(=O)[C@@H](CC(=O)NCc2ccc(C)o2)C[C@@]2(C(=O)OC)C1=C[C@H](C(C)(C)C)O[C@@H]2C`, the activation was -5.88% (inactive).
With `Cc1cccc(-n2c(O)c(C=Nc3ccccc3N)c(=O)[nH]c2=O)c1` the activation was 9.92% (active).
For `CCc1c(C)nc2c(-c3ccccc3)c(C)nn2c1Nc1ccc(NC(C)=O)cc1`, the activation was -0.14% (inactive).
With `Cc1cc(OC(=O)c2ccccc2)c([N+](=O)[O-])c(=O)[nH]1` the activation was 7.86% (active).
In the case of `O=C(CCCCCN1C(=O)C2C3C=CC(C3)C2C1=O)Nc1ccccn1` (stereo not given), the activation is reported as -1.58% (inactive).
With `Cc1ccc(-n2c(SCC(=O)Nc3ccc(S(=O)(=O)Nc4nccs4)cc3)nnc2-c2ccccn2)cc1` the activation was -6.25% (inactive).
With `Cc1ccc(C(=O)C2CCN(CC(=O)NCCC(C)C)CC2)cc1` the activation was -3.11% (inactive).
For `Cc1ccccc1OCCC(=O)Nc1c(C)n(C)n(-c2ccccc2)c1=O`, the activation was -3.07% (inactive).
For `COc1cc(NC(=S)NCc2ccco2)c(OC)cc1Cl`, the activation was 0.64% (inactive).
With `CN(C)S(=O)(=O)c1cccc(C(=O)N/N=C\c2ccco2)c1` the activation was -2.36% (inactive).
In the case of `Cc1c(C=O)n(C)n(-c2ccccc2)c1=O`, the activation is reported as 1.03% (inactive).
For `COC(=O)C12C=C3CC(c4ccccc4)=C3C(=O)N1Cc1[nH]c3ccccc3c1C2` (stereo not given), the activation was -3.71% (inactive).
In the case of `O=C(CN1CCC(NC(=O)NCc2ccccc2)CC1)Nc1ccc2c(c1)OCCO2`, the activation is reported as 0.31% (inactive).
For `CC(=O)C1(C(=O)Nc2nccs2)CC(c2ccccc2C(F)(F)F)=NO1` (stereo not given), the activation was -1.46% (inactive).
In the case of `O=C(O)CN1c2cccc3cccc(c23)S1(=O)=O`, the activation is reported as -0.74% (inactive).
In the case of `O=C1Nc2ccccc2OC1CC(=O)N1CCCCCCC1` (stereo not given), the activation is reported as 0.95% (inactive).
With `CC(C)CSc1nnc(-c2cccnc2)n1Cc1ccccc1` the activation was -4.95% (inactive).
For `COc1cccc(CNC(=O)CNS(=O)(=O)c2ccc3nc(C)sc3c2)c1OC`, the activation was -2.54% (inactive).
With `CN(C)C(=S)N=c1ssc(=S)n1Cc1ccco1` the activation was 8.22% (active).
For `COc1ccc(Cl)cc1NC(=O)CN(C)CC(=O)Nc1ccc2c(c1)OCO2`, the activation was -3.2% (inactive).
In the case of `COc1ccccc1C(=O)N1CCNC(=O)C1CC(=O)Nc1ccc(Cl)cc1` (stereo not given), the activation is reported as -0.22% (inactive).
With `Cc1cccc(NC(=S)N2CCC(c3nc4ccccc4s3)CC2)c1` the activation was -2.82% (inactive).
With `COc1ccc(CN2CC[C@H]3C=CC[C@@H](C(=O)N4CCOCC4)[C@H]3C2=O)cc1OC` the activation was 1.07% (inactive).
With `COC1=C[C@H](C(=O)NCCNC(C)=O)[C@H](C)[C@@H](c2ccccc2)CC1=O` the activation was -1.73% (inactive).
In the case of `O=C1CCC(C(=O)N2CCCCO2)CN1Cc1cccc(C(F)(F)F)c1` (stereo not given), the activation is reported as -2.44% (inactive).
With `O=C(NCCC1=CCCCC1)C1CCN(S(=O)(=O)c2ccc(Cl)s2)CC1` the activation was -6.89% (inactive).
For `Cc1ccc(-n2c(SCC(=O)N3CCC(C(=O)O)CC3)nc3ccccc3c2=O)cc1C`, the activation was 9% (active).
For `COc1ccc(OC)c(NC(=O)c2cccc(S(=O)(=O)N3CCN(C(C)=O)CC3)c2)c1`, the activation was -1.12% (inactive).
With `Cc1nn(Cc2ccc(Cl)c(Cl)c2)c(C)c1NC(=O)c1cc(C2CC2)on1` the activation was -4.98% (inactive).
In the case of `COc1ccc(-c2cc(C(F)(F)F)nc(S(C)(=O)=O)n2)cc1OC`, the activation is reported as -11.1% (inactive).
With `CCOC(=O)c1cccc(NC(=O)CN(C)S(=O)(=O)c2ccc(-c3cocn3)s2)c1` the activation was -7.26% (inactive).
With `COc1ccc(-c2cc(-c3ccc(N)cc3)nc(N)c2C#N)cc1OC` the activation was 8.11% (active).
For `CC(C)COc1ccc(C(=O)NNC(=O)CCC(=O)c2cccs2)cc1`, the activation was 0.68% (inactive).
In the case of `CCOC(=O)[C@]12CCCC=C1N(Cc1ccc(OC)cc1)C(=O)[C@@H]2CC(=O)NCc1cccs1`, the activation is reported as -2.09% (inactive).
For `COc1ccc(NC(=O)Cn2ncn3c(cc4ccccc43)c2=O)c(OC)c1OC`, the activation was 1.32% (inactive).
For `CCOC(=O)c1nnn(CC(=O)Nc2cccc(F)c2)c1C(=O)OCC`, the activation was -2.09% (inactive).
With `O=S1(=O)c2c(cccc2N2CC[C@H](O)C2)O[C@@H]2CCN1C2` the activation was -1.6% (inactive).
With `COC(=O)c1sc(-c2ccc(C(C)(C)C)cc2)cc1NC(=O)/C=C/C(=O)O` the activation was 9.14% (active).
For `COC(=O)C1CN(CCc2ccccc2)CCS(=O)(=O)N1Cc1ccc(F)cc1` (stereo not given), the activation was 0.54% (inactive).
For `CCCCNc1ccc(C(=O)Nc2cccc(C)n2)cc1[N+](=O)[O-]`, the activation was -1.63% (inactive).
In the case of `CN1CCN(CCCNC(=O)c2ccc(/C=C3\Oc4ccccc4N(Cc4ccc(Cl)cc4)C3=O)cc2)CC1`, the activation is reported as 10.6% (active).
For `CN(C)CCNC(=O)C(C(=O)c1ccccc1)n1ccccc1=O` (stereo not given), the activation was 2.29% (inactive).
With `COc1ccc2ccccc2c1CNCc1ccccn1` the activation was 8.32% (active).
In the case of `CCCCOc1ccc(Cl)cc1CSc1nncn1N`, the activation is reported as 1.44% (inactive).
With `COc1ccc(CN(CCN2CCOCC2)C(=O)c2ccc(C)cc2)cc1OC` the activation was -0.94% (inactive).
In the case of `CC(c1c[nH]c2ccccc12)c1c(-c2ccccc2)n(C)c2ccccc12` (stereo not given), the activation is reported as -5.18% (inactive).
With `COC(=O)Cc1nnn2c1[C@H](C)[C@H](c1ccccc1[N+](=O)[O-])OCC2` the activation was 9.58% (active).
With `COc1ccc(S(=O)(=O)NC(C)C(=O)N2CCCCCC2)cc1` (stereo not given) the activation was 8.03% (active).
In the case of `CCCCN1CCN(C(=O)c2ccc3c(c2)NC(=O)C(C)(C)O3)CC1`, the activation is reported as 2.59% (inactive).
In the case of `CC(=O)Nc1nc2ncccn2c1-c1ccc(C(F)(F)F)cc1`, the activation is reported as -1.69% (inactive).
With `CC(=O)Nc1cccc(-c2cc(NC(C)=O)c3ncc(-c4ccccc4)n3c2)c1` the activation was -12.2% (inactive).
For `COc1ccccc1C(=O)CSc1nnc(-c2ccccn2)n1-c1ccccc1`, the activation was 5.55% (inactive).
With `COC(=O)[C@]12C[C@H](CC(=O)NCc3cccs3)C(=O)N(CCc3ccc(OC)c(OC)c3)C1=C[C@H](C(C)C)O[C@@H]2C1CC1` the activation was -3.39% (inactive).
For `Cc1ccc(NC(=S)NNC(=O)CSc2nnc(SCc3ccccc3Cl)s2)cc1`, the activation was -6.06% (inactive).
In the case of `O=C(OCC(=O)c1cccs1)c1ccc([N+](=O)[O-])o1`, the activation is reported as -0.97% (inactive).
For `CN(C)CCNC(=O)c1cccc(-c2cnc3c(NC=O)cc(-c4cccc(C(F)(F)F)c4)cn23)c1`, the activation was 21.3% (active).
With `Cc1[nH]n(C)c(=O)c1C(=O)c1c(-c2c(Cl)cccc2Cl)noc1C` the activation was -2.74% (inactive).
In the case of `Cc1nc2ccc(NC(=S)N3CCC(C)CC3)cc2nc1C`, the activation is reported as 7.91% (active).
For `COCC(C)n1c(SCC(=O)NC2CCCCC2C)nc2ccccc2c1=O` (stereo not given), the activation was -2.03% (inactive).
In the case of `C=CCN1[C@H](CC(C)C)COc2cccc(N3CCCC3)c2S1(=O)=O`, the activation is reported as -1.47% (inactive).
In the case of `CCOc1ccc(-n2c(SCC(=O)Nc3cc(C)c(NC(=O)c4ccccc4)cc3OC)nnc2-c2cccc(Cl)c2)cc1`, the activation is reported as -5.83% (inactive).
In the case of `Cc1ccc(C)c(NC2=NCC(=O)N2c2ccc3c(c2)OCCO3)c1`, the activation is reported as 2.74% (inactive).
With `C[C@H](NC(=O)c1ccccc1Cl)C(=O)OCCOc1cccc(Cl)c1` the activation was -0.67% (inactive).
For `COC(=O)[C@H](C(C)C)N(CCCc1cn(Cc2ccccc2)nn1)S(=O)(=O)c1ccc(F)cc1Br`, the activation was -0.98% (inactive).
With `Cc1ccc(/C=N/NC(=O)C(NC(=O)c2ccccc2)c2n[nH]c(=O)c3ccccc23)cc1` (stereo not given) the activation was -1.07% (inactive).
For `c1ccc(Cc2nn3c(Cn4cnc5ccccc54)nnc3s2)cc1`, the activation was -3.67% (inactive).
With `CCCC(=O)N1c2ccc(-c3csc(N)n3)cc2CC1C` (stereo not given) the activation was 13.2% (active).
In the case of `COc1ccc(/C(N)=N/OC(=O)Oc2ccccc2)cc1`, the activation is reported as 8.42% (active).
For `COc1ccc(Cn2c(C)c(C)c(C#N)c2NC(=O)Nc2ccc(F)cc2)cc1`, the activation was 13.3% (active).
For `COc1cccc(-c2cnc(OC(C)(C)C)nc2OC(C)(C)C)c1`, the activation was -2.58% (inactive).
For `COC(=O)C1=CN(Cc2ccc(OC)c(OC)c2)C=C(C(=O)OC)C1c1cccs1`, the activation was -1.26% (inactive).
In the case of `COc1ccc(C2CC=C(C(=O)O)C(c3ccccc3F)N2S(=O)(=O)c2ccc(C)cc2)cc1OC` (stereo not given), the activation is reported as 0.02% (inactive).
In the case of `COC(=O)CCC(=O)N1CCCC(CO)(Cc2ccccc2)C1` (stereo not given), the activation is reported as 3.15% (inactive).
For `N/C(=N\OC(=O)CCC1CCCCC1)c1ccccn1`, the activation was 3.7% (inactive).
In the case of `COc1ccc(CN(C)Cc2nc3cc(OC)c(OC)cc3c(=O)[nH]2)c(OC)c1`, the activation is reported as -2.98% (inactive).
With `COC(=O)Cc1c(C)c2ccc(OCC(=O)NCc3ccc4c(c3)OCO4)cc2oc1=O` the activation was 2.31% (inactive).
For `CCC(c1nc2ccccc2[nH]1)n1c(=O)c(-c2cccs2)nc2ccccc21` (stereo not given), the activation was -3.44% (inactive).
For `Cn1c(=O)c2c(nc(N/N=C/c3cccs3)n2Cc2ccc(Br)cc2)n(C)c1=O`, the activation was -0.25% (inactive).
For `CSCCC(C(=O)NC(C)(C)C)n1c(-c2ccccc2)nc2ccccc21` (stereo not given), the activation was -3.19% (inactive).
In the case of `O=C(CCCCCn1c(=S)[nH]c2ccsc2c1=O)NC1CCCCC1`, the activation is reported as 8.72% (active).
With `Cn1c2ccc(F)cc2c2nnc(NN)nc21` the activation was 11.8% (active).
With `COc1ccc(CCNC(=O)CCNS(=O)(=O)c2cc(Br)cnc2N)cc1OC` the activation was -1.13% (inactive).
With `CC(C)N1CCCCC(NC(=O)C(C)(C)C)C1=O` (stereo not given) the activation was 0.13% (inactive).
In the case of `CC(=O)N1CCc2cc(S(=O)(=O)NCCC(=O)N3CCCC3)ccc21`, the activation is reported as -4.7% (inactive).
With `O=C(NCc1cccs1)C1CCN(S(=O)(=O)c2ccccc2[N+](=O)[O-])CC1` the activation was -3.33% (inactive).
For `CC1CC(C)CN(CCC(=O)Nc2ccc3c(c2)CCC3)C1` (stereo not given), the activation was -0.27% (inactive).
For `Cc1cc(Br)ccc1NC(=O)CCCOc1cc(=O)n(C)c2ccccc12`, the activation was -2.55% (inactive).
With `c1ccc2cc3c(NCCN4CCOCC4)ccnc3cc2c1` the activation was 15.8% (active).
